# From ChEMBL document CHEMBL3988442, “University of Dundee, Small-Polar-MMV Screening Library” (2021)
# For some of these results: Results with a measured potency or affinity are listed apart.
# What was measured:
# Set-up in all cases: scale not given: direction of the effect not stated beside the values
# [1] = target: Protein translocase subunit SecA (Escherichia coli (strain K12)) (UniProt P10408); experiment: Assay to Identify E. coli SecA ATPase Inhibitors; format: functional; details: 30 µM
# [2] = target: T1, Ubiquitin-activating enzyme e1, putative (Leishmania donovani (strain BPK282A1)) (UniProt E9BSI1); experiment: Leishmania donovani Ubiquitin Activating Enzyme (LdE1); format: functional; details: 30 µM
# T1 sequence (whole entry): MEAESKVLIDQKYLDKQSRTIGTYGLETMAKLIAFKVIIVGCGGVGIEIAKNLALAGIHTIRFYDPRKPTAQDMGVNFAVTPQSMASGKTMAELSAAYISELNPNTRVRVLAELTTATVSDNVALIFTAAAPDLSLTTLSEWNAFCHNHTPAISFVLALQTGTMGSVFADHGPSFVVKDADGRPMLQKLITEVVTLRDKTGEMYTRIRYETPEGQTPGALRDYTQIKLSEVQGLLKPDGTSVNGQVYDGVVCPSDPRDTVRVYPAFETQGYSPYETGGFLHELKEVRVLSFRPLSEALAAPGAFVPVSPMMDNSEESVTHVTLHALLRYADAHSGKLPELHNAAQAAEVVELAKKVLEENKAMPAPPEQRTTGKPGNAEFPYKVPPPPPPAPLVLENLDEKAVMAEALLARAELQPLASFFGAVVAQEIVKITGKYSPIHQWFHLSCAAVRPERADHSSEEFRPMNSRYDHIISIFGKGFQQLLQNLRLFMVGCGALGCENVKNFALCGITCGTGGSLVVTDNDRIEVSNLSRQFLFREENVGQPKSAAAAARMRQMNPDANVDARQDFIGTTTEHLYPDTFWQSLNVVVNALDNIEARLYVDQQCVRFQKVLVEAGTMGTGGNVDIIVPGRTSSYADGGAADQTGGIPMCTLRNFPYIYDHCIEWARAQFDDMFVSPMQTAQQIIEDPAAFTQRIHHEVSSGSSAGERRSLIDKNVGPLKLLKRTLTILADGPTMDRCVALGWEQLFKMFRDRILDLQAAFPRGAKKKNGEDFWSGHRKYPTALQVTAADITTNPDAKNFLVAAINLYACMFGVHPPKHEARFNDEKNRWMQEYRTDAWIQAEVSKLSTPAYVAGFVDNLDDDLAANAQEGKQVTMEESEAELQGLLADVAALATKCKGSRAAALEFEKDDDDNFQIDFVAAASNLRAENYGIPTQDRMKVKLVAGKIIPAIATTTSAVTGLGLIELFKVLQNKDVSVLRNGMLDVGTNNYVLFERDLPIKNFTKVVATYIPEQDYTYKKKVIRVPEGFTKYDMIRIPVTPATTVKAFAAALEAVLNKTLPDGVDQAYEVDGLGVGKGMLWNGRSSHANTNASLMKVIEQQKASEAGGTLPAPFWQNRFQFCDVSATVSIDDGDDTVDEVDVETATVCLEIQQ
# [3] = target: AMP-activated protein kinase, AMPK (Homo sapiens) (UniProt P54646+O43741+P54619+Q9UGJ0+Q9Y478+Q13131+Q9UGI9); experiment: AMP-dependent Kinase enzyme assay. An in vitro enzyme assay that detects ADP turnover that is directly proportional to AMPK activity. This uses naive AMPK that is activated during the assay with MK-8722; format: functional; details: 30 µM
# [4] = target: Sialic acid-binding Ig-like lectin 9 (Homo sapiens) (UniProt Q9Y336); experiment: Hs-Siglec9 ALPHAscreen SOP 20170721; details: 10 µM
# Trypanosoma cruzi = experiment: Trypanosoma cruzi phosphomannomutase and mannose-1-phosphate guanylyltransferase assay; format: functional; details: 10 µM
# [5] = target: T2, Arginase-2, mitochondrial (Homo sapiens) (UniProt P78540); experiment: in vitro enzyme assay to detect the production of urea directly proportional to the activity of Arginase II; format: functional; details: 33.3 µM; also: in the data most compounds retested in dose-response had high values
# T2 sequence (whole entry): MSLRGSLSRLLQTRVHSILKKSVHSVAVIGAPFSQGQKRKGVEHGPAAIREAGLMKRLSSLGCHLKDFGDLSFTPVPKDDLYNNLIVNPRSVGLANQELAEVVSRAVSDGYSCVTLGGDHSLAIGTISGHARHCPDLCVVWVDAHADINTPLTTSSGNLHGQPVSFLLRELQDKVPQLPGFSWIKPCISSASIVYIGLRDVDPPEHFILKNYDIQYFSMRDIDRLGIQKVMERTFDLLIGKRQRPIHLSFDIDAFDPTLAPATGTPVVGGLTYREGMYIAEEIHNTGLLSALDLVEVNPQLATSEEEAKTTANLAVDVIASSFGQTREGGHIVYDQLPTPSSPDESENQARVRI
# [6] = target: T3, Proteasome subunit beta (Trypanosoma cruzi) (UniProt O96673); experiment: Trypanosoma cruzi proteasome chymotrypsin-like activity (TcProtChymo) assay.; also: in the data most compounds retested in dose-response had high values; format: functional; details: 9.37 µM
# T3 sequence (whole entry): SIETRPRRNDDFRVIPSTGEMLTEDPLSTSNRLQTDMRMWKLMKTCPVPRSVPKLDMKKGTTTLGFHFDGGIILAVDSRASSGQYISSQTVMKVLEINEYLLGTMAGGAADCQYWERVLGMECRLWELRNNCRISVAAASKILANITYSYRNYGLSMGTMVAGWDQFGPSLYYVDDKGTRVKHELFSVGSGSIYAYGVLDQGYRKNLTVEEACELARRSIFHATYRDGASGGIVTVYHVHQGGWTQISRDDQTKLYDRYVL
# Homo sapiens = organism: Homo sapiens; experiment: To identify inhibition of the IFN signalling (Jak-Stat) pathway via expression of an eGFP reporter gene under the control of an IFN-stimulated response element (ISRE) containing MxA promoter.; format: functional; details: 30 µM
# [7] = target: T4, Tyrosyl-tRNA synthetase, putative (Trypanosoma cruzi (strain CL Brener)) (UniProt Q4DSP6); experiment: Trypanosoma cruzi tyrosyl tRNA synthetase (TcYRS) _High Tyrosine SOP; format: functional; details: 30 µM; also: in the data most compounds retested in dose-response had high values
# T4 sequence (whole entry): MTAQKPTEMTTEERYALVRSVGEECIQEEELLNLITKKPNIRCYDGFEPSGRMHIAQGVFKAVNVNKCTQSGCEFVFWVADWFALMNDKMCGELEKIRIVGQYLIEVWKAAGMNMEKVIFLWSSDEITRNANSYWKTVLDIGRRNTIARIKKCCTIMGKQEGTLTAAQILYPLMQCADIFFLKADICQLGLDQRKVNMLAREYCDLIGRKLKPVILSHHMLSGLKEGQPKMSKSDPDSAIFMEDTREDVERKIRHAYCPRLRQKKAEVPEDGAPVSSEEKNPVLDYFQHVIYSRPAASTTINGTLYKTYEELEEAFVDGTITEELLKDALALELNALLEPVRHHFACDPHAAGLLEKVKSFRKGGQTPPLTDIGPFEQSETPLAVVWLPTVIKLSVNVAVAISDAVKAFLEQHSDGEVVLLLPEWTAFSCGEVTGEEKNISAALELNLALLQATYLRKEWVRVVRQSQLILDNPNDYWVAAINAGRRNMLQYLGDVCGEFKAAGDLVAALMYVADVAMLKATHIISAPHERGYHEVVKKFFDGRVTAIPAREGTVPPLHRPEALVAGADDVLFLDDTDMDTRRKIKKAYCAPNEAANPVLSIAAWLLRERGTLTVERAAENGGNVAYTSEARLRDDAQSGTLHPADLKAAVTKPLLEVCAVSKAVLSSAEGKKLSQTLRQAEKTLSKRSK
# [8] = target: T4, Tyrosyl-tRNA synthetase, putative (Trypanosoma cruzi (strain CL Brener)); experiment: Trypanosoma cruzi tyrosyl tRNA synthetase (TcYRS) SOP; format: functional; details: 30 µM
# [9] = target: Chromo domain-containing protein 1 (Saccharomyces cerevisiae (strain ATCC 204508 / S288c) (Baker's yeast)) (UniProt P32657); experiment: ScCHD-1 Enzyme Inhibition Assay; format: functional; details: 30 µM; also: in the data most compounds retested in dose-response had high values
# Chain of Chromo domain-containing protein 1 (Saccharomyces cerevisiae (strain ATCC 204508 / S288c) (Baker's yeast)) (P32657 whole entry, the tested form may be a part): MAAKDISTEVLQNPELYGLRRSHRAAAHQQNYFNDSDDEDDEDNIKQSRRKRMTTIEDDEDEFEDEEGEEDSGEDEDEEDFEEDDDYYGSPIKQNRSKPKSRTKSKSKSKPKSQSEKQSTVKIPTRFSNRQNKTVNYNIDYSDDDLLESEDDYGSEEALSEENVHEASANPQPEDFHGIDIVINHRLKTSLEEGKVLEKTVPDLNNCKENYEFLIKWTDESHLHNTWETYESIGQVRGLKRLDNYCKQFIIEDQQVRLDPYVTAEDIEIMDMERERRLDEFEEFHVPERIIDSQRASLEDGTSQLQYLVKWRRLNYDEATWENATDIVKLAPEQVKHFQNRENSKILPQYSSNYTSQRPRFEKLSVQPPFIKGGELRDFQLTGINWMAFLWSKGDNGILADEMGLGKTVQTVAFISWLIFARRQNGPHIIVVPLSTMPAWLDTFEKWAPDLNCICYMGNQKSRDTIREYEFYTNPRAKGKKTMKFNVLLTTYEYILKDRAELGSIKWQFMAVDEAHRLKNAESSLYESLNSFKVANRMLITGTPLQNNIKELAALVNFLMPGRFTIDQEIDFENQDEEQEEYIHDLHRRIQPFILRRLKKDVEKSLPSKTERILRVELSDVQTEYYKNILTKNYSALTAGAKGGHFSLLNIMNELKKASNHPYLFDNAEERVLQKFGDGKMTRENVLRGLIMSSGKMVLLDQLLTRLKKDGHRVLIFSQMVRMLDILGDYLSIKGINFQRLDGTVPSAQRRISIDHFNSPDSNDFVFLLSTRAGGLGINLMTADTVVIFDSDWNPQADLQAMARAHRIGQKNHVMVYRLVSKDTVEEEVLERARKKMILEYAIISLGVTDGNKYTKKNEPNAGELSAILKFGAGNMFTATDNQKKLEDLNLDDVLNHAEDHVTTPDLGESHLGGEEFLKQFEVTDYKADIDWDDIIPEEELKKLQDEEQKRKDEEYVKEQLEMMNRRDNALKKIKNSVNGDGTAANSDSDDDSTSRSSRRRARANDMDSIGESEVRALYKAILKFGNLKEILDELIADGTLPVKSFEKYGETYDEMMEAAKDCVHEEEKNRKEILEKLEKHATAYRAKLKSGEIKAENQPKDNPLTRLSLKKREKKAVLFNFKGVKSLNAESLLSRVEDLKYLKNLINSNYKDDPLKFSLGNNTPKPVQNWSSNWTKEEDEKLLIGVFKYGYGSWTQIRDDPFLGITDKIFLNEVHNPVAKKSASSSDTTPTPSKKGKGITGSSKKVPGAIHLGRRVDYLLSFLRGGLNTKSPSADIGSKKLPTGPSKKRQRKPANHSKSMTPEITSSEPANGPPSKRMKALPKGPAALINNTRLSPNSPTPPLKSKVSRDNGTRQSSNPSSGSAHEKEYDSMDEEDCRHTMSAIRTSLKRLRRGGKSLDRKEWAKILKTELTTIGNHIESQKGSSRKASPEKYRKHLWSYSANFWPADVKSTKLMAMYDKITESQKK
# Chain of Protein translocase subunit SecA (Escherichia coli (strain K12)) (P10408 whole entry): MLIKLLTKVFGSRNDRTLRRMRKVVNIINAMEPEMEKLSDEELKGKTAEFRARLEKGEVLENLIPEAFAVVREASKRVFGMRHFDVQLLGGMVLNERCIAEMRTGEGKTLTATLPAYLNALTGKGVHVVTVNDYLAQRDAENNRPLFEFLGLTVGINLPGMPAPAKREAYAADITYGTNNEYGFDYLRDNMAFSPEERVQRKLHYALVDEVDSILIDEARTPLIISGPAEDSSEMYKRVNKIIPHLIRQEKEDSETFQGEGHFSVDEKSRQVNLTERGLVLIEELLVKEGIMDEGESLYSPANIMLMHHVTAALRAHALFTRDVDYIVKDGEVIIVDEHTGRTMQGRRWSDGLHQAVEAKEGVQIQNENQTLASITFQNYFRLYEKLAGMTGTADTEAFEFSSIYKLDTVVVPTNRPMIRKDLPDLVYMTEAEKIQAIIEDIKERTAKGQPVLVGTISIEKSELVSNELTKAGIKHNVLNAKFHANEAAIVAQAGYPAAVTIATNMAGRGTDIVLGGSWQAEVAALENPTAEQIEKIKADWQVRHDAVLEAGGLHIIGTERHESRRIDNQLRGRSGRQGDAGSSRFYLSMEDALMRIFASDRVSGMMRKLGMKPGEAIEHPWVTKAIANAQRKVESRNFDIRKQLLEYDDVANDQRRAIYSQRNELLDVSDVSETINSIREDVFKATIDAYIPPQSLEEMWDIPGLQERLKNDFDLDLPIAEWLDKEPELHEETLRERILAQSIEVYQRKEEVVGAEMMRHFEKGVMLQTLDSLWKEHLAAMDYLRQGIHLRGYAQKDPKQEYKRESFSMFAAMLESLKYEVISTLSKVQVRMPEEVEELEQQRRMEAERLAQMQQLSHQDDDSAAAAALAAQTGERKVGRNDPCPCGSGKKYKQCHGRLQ
# Chain of Sialic acid-binding Ig-like lectin 9 (Homo sapiens) (Q9Y336 whole entry): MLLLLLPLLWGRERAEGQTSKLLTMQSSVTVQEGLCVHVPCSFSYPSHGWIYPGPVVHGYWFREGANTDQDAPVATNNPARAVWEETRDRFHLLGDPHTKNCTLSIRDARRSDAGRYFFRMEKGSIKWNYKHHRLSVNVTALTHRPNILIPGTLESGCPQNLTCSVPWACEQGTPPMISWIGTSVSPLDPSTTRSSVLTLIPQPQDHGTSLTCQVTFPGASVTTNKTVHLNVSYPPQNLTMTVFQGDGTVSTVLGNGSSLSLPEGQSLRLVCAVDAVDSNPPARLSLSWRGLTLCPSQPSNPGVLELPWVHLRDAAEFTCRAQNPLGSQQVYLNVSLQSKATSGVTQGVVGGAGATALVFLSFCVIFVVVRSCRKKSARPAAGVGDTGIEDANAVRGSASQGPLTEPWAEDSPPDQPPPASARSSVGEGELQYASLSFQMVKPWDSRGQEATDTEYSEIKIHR
Structure (SMILES),Percent Effect [1],Percent Effect [2],Percent Effect [3],Percent Effect [4],Percent Effect (Trypanosoma cruzi),Percent Effect [5],Percent Effect [6],Percent Effect (Homo sapiens),Percent Effect [7],Percent Effect [8],Percent Effect [9]
CCc1ccc(CN2C[C@@H]3OCCN(c4ccnc(N(C)C)n4)[C@@H]3C2)o1,-1.43%,5.48%,-0.72%,13.7%,1.98%,-13.6%,7.28%,82.1%,5.21%,-3.7%,-4.54%
Cc1ccc(C#N)c(N2CCC(c3nccn3Cc3cscn3)CC2)n1,-1.6%,10.7%,-4.04%,15.7%,5.75%,9.38%,13.2%,3.33%,4.92%,16.1%,-7.28%
CN(C)c1cc2c(nn1)CCN(C(=O)C1CCc3ccccc31)C2 (stereo not drawn),-6.92%,5.06%,-21.4%,3.81%,-0.283%,0.38%,-1.06%,15.8%,-5.42%,-8.86%,-2.71%
Cc1ccccc1CNC(=O)Cc1c(C)nc2cc(=O)[nH]n2c1C,-2.72%,13.2%,-32.1%,17.4%,4.13%,-4.21%,4.18%,2.25%,9.31%,17.1%,-11.1%
Cn1cc(CN2CCCN(C(=O)c3cc(Cl)cn3C)CC2)cn1,-2.96%,13.2%,-8.7%,-2.03%,-6.39%,-3.45%,20.6%,28%,1.47%,7.32%,-9.82%
CN(C)C(=O)[C@H]1C[C@@H]2CN(S(=O)(=O)Cc3ccccc3)C[C@H]1O2,-2.48%,13.3%,5.4%,-3.98%,-1.38%,3.96%,7.49%,-3.98%,5.32%,11.5%,-6.01%
CCn1c(C(=O)N2CCN(C(=O)NC(C)C)CC2)cc2ccccc21,-9.42%,2.6%,5.86%,-4.68%,-3.37%,0.356%,6.93%,14.7%,0%,0%,-7.12%
Cc1nn(C)c(Cl)c1C1CCCN1c1ncnc2sccc12 (stereo not drawn),-6.84%,-2.67%,-2.13%,8.98%,5.36%,7.29%,1.4%,35.8%,0.546%,3.7%,0.644%
